Results reported in PubChem BioAssay (NCATS).
Records with an inconclusive call do not appear. The source made the active and inactive calls. The call rests on the fitted dose curve; in most records, active means well fitted curve in the direction sought with a large enough effect; inconclusive means small, poorly fitted or top-dose-only effect, or another doubt; inactive means no such curve, though single readings can be large; an effect the other way counts as inactive or inconclusive.

Assays:
[1] = tested on: MCC-13; test: qHTS assay to identify novel small-molecules to repurpose for Merkel cell carcinoma treatment (AID 1296009); settings: MCC and control cell lines, CellTiter-Glo viability, 72 h; series mostly up to 46 µM; further: nearly all actives have a fitted effect of over 60% in size
Procedure, shortened: (§1)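 Cells were incubated with compound for 72 hr at 37 degree celsius before CellTiter-Glo addition. Luminescence was normalized with no-cell wells as full cytotoxicity and DMSO as baseline.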

[2] = tested on: MCC-26; test: as above; settings: MCC and control cell lines, CellTiter-Glo viability, 72 h; series mostly up to 46 µM
Procedure, shortened: as §1

[3] = tested on: MKL-1; test: as above; settings: MCC and control cell lines, CellTiter-Glo viability, 72 h; series mostly up to 46 µM
Procedure, shortened: as §1

[4] = tested on: MKL-2; test: as above; settings: MCC and control cell lines, CellTiter-Glo viability, 72 h; series mostly up to 46 µM
Procedure, shortened: as §1

[5] = tested on: UISO; test: as above; settings: MCC and control cell lines, CellTiter-Glo viability, 72 h; series mostly up to 46 µM
Procedure, shortened: as §1

[6] = tested on: WaGa; test: as above; settings: MCC and control cell lines, CellTiter-Glo viability, 72 h; series mostly up to 46 µM
Procedure, shortened: as §1

[7] = tested on: C33A; test: Primary qHTS to identify gynecologic anti-cancer compounds using libraries of approved drugs and bioactive compounds (AID 1345084); settings: Gynecologic cancer cell panel viability, ATPlite luminescence, 48 h; series mostly up to 57.5 µM; further: nearly all actives have a fitted effect of over 55% in size
Procedure, shortened: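 Five-point cytotoxicity, 48 h drug exposure at 37 C, 5% CO2, on cells seeded 16 h beforehand. ATP content read by ATPlite luminescence.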
On the % scale 0 is the no-effect control and ±100 the full control effect; potency means the concentration at half of the fitted maximal effect.

CN(C)CC/C=C1/c2ccccc2COc2ccc(CC(=O)O)cc21
inactive: Potency [1] | Potency [2] | Potency [3] | Potency [4] | Potency [5] | Potency [6] | Potency [7]

Cc1cc(N)c2cc(NC(=O)Nc3ccc4nc(C)cc(N)c4c3)ccc2n1
inactive: Potency [1] | Potency [2] | Potency [4] | Potency [5] | Potency [7]

CCOc1ccc(NC(=O)CC(C)O)cc1 (stereo not drawn)
inactive: Potency [1] | Potency [2] | Potency [3] | Potency [4] | Potency [5] | Potency [6] | Potency [7]

CCn1cc(C(=O)O)c(=O)c2cnc(N3CCCC3)nc21
inactive: activity change, negative = cytotoxicity [1] 5.05% [at 9.22 µM] | activity change, negative = cytotoxicity [2] -5.4% [at 9.22 µM] | activity change, negative = cytotoxicity [3] 1.32% [at 9.22 µM] | activity change, negative = cytotoxicity [4] 14.9% [at 9.22 µM] | activity change, negative = cytotoxicity [5] 12.1% [at 9.22 µM] | activity change, negative = cytotoxicity [6] 0.34% [at 9.22 µM] | activity change, negative = cytotoxicity [7] -2.2% [at 11.6 µM]

CN(C)CCCOc1nn(Cc2ccccc2)c2ccccc12
inactive: Potency [1] | Potency [2] | Potency [3] | Potency [7]

CN(C/C=C/c1ccccc1)Cc1cccc2ccccc12
inactive: Potency [1] | Potency [2] | Potency [3] | Potency [4] | Potency [6] | Potency [7]

COc1cccc2c1C(=O)c1c(O)c3c(c(O)c1C2=O)C[C@@](O)(C(=O)CO)C[C@@H]3O[C@H]1C[C@H](N)[C@H](O)[C@H](C)O1
active: Potency [1] 5.96 µM | Potency [2] 2.11 µM | Potency [3] 211 nM | Potency [5] 750 nM | Potency [7] 2.82 µM

CCN(CCCc1ccccc1)CCCc1ccccc1
inactive: Potency [1] | Potency [2] | Potency [3] | Potency [5] | Potency [6] | Potency [7]

CC[N+](CC)(CCNC(=O)C(=O)NCC[N+](CC)(CC)Cc1ccccc1Cl)Cc1ccccc1Cl
inactive: Potency [1] | Potency [2] | Potency [3] | Potency [4] | Potency [5] | Potency [6] | Potency [7]

CCCCOc1cc(C(=O)NCCN(CC)CC)c2ccccc2n1
inactive: Potency [1] | Potency [2] | Potency [3] | Potency [7]

COC(=O)C1=C(C)NC(C)=C(C(=O)O[C@@H]2CCCN(Cc3ccccc3)C2)[C@@H]1c1cccc([N+](=O)[O-])c1
active: Potency [6] 26.6 µM
inactive: Potency [1] | Potency [2] | Potency [3] | Potency [7]

COc1cccc(CCc2ccccc2OCC(CN(C)C)OC(=O)CCC(=O)O)c1 (stereo not drawn)
inactive: Potency [1] | Potency [2] | Potency [3] | Potency [5] | Potency [7]

C#C[C@]1(O)CC[C@H]2[C@@H]3CCC4=CC(=O)CC[C@@H]4[C@H]3CC[C@@]21C
inactive: Potency [1] | Potency [2] | Potency [3] | Potency [4] | Potency [5] | Potency [6] | Potency [7]

CC/C(=C(/CC)c1ccc(O)cc1)c1ccc(O)cc1
inactive: Potency [1] | Potency [2] | Potency [3] | Potency [7]

CC(C)(Oc1ccc(Cl)cc1)C(=O)O
inactive: Potency [1] | Potency [2] | Potency [3] | Potency [4] | Potency [5] | Potency [6] | Potency [7]

OC[C@H]1O[C@@H](n2cnc3c(=S)nc[nH]c32)[C@H](O)[C@@H]1O
inactive: Potency [2] | Potency [4]
active: Potency [1] 2.11 µM | Potency [6] 0.237 µM | Potency [7] 7.94 µM

O=C(Nc1ccc(Cl)c(Cl)c1)C1CC1
inactive: Potency [1] | Potency [2] | Potency [3] | Potency [4] | Potency [5] | Potency [6] | Potency [7]

O=C(COc1ccc(Cl)cc1)N1CCN(Cc2ccc3c(c2)OCO3)CC1
inactive: Potency [1] | Potency [2] | Potency [3] | Potency [5] | Potency [7]

C=C1C[C@H]2[C@@H]3C=C(C)C4=CC(=O)CC[C@]4(C)[C@H]3CC[C@]2(C)[C@@]1(OC(C)=O)C(C)=O
inactive: Potency [1] | Potency [2] | Potency [3] | Potency [5] | Potency [7]
